# Laboratory results taken from article PMC7862700, “An all-to-all approach to the identification of sequence-specific readers for epigenetic DNA modifications on cytosine”.
# Assays:
# Test in all cases: DAPPL (digital affinity profiling via proximity ligation, sequencing); 10 mM Tris-HCl pH 7.5, 50 mM NaCl, 1 mM DTT, 4% glycerol, room temperature, 30 min; GST-TFs on glutathione beads, 16-mer random dsDNA library, 0.1% formaldehyde crosslink after washing; high values mean tight binding
# FEV = target: T1, FEV (Homo sapiens, UniProt Q99581 1-238); conditions: protein: recombinant; tags: N-terminal GST; dsDNA, one strand shown
# T1 sequence: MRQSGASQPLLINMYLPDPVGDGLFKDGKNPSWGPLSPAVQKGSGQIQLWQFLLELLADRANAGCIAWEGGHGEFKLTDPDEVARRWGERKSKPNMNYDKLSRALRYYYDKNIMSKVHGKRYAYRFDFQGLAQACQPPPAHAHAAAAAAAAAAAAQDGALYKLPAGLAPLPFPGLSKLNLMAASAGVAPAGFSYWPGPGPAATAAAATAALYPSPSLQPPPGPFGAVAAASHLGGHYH
# Procedure, shortened: (§1)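 Binding signal is each hexamer's read frequency for a factor divided by its frequency in the tag-only sample. The factors were GST-fused human transcription factors from yeast, captured on glutathione beads, DNA-barcoded and pooled with that sample. Pools were incubated with 200 nmole of a random double-stranded 16-mer DNA library in Tris/NaCl/DTT/glycerol buffer at room temperature for 30 min, then washed, crosslinked with 0.1% formaldehyde, proximity-ligated with BsaI/T4 ligase (1 h, 37 °C), PCR-amplified and sequenced on an Illumina NextSeq500.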
# ETV5 = ETV5 (Homo sapiens, UniProt P41161 1-510); conditions: protein: recombinant; tags: N-terminal GST; dsDNA, one strand shown
# Procedure, shortened: as §1
# HSF1 = HSF1 (Homo sapiens, UniProt Q00613 1-529); conditions: protein: recombinant; tags: N-terminal GST; chain copies: 3; dsDNA, one strand shown
# Procedure, shortened: as §1
# SPIC = target: T2, SPIC (Homo sapiens, UniProt Q8N5J4 1-248); conditions: protein: recombinant; tags: N-terminal GST; dsDNA, one strand shown
# T2 sequence: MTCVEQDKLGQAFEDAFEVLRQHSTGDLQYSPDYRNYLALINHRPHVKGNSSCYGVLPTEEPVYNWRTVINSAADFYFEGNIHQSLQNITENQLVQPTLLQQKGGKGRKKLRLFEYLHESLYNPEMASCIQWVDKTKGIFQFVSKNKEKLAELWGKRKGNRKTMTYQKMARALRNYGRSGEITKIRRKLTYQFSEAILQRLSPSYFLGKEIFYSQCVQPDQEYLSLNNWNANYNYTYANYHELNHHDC
# Procedure, shortened: as §1
# ELF4 = ELF4 (Homo sapiens, UniProt Q99607 1-663); conditions: protein: recombinant; tags: N-terminal GST; dsDNA, one strand shown
# Procedure, shortened: as §1
# ELK4 = target: T3, ELK4 (Homo sapiens, UniProt P28324-2 1-405); conditions: protein: recombinant; tags: N-terminal GST; dsDNA, one strand shown
# T3 sequence: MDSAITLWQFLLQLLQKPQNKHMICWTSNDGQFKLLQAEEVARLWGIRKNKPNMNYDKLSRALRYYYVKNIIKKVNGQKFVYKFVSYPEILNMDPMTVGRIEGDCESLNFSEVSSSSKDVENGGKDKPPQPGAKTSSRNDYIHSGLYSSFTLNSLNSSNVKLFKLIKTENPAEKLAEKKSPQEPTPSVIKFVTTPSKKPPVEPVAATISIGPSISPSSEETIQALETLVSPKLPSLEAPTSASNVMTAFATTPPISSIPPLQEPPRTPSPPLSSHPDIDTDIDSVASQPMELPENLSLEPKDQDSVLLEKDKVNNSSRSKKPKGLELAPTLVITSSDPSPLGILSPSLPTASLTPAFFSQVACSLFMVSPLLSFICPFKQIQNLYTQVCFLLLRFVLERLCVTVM
# Procedure, shortened: as §1
# ETV2 = target: T4, ETV2 (Homo sapiens, UniProt O00321 1-342); conditions: protein: recombinant; tags: N-terminal GST; dsDNA, one strand shown
# T4 sequence: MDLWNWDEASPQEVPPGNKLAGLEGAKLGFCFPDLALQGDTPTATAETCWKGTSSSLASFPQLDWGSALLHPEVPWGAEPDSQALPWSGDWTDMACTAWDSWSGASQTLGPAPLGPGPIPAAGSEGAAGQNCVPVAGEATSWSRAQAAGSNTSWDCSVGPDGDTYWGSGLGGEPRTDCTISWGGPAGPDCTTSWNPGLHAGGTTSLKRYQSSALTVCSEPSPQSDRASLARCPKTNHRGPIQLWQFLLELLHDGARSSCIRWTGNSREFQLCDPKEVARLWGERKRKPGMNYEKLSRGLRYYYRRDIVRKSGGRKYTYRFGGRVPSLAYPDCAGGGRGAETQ
# Procedure, shortened: as §1
# ELF3 = target: T5, ELF3 (Homo sapiens, UniProt P78545 1-371); conditions: protein: recombinant; tags: N-terminal GST; dsDNA, one strand shown
# T5 sequence: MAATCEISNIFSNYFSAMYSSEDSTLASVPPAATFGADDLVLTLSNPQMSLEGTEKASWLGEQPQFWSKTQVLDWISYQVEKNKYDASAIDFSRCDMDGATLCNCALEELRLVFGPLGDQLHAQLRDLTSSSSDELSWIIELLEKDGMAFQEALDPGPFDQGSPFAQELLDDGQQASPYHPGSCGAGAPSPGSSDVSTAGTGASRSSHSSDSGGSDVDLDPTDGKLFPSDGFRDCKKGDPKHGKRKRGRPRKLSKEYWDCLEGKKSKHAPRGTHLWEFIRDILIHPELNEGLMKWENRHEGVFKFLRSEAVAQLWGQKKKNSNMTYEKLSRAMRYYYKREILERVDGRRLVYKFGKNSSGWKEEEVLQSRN
# Procedure, shortened: as §1
# CRX = CRX (Homo sapiens, UniProt O43186 1-299); conditions: protein: recombinant; tags: N-terminal GST; dsDNA, one strand shown
# Procedure, shortened: as §1
# ETV1 = ETV1 (Homo sapiens, UniProt P50549 1-477); conditions: protein: recombinant; tags: N-terminal GST; dsDNA, one strand shown
# Procedure, shortened: as §1
# Sequence of ETV5 (P41161 whole entry): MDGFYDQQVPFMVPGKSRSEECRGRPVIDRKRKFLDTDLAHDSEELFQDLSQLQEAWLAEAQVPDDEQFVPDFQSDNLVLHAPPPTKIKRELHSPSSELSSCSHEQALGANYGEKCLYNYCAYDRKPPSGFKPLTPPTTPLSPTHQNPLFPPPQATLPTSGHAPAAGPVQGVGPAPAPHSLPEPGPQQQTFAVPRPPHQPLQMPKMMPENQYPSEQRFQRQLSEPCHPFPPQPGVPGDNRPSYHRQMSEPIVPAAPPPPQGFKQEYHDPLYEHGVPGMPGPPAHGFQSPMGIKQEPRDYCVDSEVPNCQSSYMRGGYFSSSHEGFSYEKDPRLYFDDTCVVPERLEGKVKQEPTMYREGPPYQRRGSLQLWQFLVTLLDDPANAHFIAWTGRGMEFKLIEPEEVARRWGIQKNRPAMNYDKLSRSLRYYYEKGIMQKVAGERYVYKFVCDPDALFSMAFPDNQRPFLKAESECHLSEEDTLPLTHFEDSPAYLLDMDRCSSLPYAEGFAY
# Sequence of ETV1 (P50549 whole entry): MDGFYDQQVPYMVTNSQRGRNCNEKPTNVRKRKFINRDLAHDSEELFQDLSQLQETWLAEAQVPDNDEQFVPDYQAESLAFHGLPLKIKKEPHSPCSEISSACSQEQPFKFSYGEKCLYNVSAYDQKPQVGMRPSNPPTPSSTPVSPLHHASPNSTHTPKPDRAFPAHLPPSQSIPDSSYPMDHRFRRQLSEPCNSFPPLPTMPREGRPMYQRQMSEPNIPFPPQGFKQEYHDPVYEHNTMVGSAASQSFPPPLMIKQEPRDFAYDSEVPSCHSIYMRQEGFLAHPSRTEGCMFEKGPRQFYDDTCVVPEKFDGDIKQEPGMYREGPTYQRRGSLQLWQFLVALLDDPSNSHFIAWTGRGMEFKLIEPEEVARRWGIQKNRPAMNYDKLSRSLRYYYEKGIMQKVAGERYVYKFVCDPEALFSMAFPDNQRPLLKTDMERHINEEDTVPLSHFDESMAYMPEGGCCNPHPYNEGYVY
# Sequence of CRX (O43186 whole entry): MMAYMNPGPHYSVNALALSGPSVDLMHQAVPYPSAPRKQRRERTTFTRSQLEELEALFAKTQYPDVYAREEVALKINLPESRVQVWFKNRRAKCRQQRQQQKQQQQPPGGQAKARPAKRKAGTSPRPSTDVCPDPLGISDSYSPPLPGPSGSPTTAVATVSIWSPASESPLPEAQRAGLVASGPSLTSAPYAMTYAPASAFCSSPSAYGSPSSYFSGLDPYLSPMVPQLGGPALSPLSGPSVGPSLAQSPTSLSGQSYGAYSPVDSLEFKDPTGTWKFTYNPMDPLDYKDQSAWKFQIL
# Sequence of ELF4 (Q99607 whole entry): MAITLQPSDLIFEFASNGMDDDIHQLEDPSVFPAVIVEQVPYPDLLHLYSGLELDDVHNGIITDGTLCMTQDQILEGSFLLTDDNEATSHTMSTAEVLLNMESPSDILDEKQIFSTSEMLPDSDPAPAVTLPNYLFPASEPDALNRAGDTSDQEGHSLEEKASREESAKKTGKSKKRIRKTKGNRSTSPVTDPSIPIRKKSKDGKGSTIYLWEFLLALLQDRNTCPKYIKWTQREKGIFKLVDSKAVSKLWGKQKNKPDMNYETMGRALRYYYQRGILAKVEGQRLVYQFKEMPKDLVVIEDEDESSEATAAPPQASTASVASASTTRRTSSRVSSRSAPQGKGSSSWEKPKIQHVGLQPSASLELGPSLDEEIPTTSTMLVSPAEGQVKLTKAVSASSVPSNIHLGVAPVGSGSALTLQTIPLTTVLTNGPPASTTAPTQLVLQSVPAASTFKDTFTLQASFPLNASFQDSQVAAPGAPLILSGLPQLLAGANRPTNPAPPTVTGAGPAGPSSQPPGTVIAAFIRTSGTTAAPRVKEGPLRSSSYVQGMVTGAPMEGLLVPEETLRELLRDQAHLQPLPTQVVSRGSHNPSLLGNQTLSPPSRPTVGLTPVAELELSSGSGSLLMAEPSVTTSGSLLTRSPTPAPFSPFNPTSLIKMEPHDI
# Sequence of HSF1 (Q00613 whole entry): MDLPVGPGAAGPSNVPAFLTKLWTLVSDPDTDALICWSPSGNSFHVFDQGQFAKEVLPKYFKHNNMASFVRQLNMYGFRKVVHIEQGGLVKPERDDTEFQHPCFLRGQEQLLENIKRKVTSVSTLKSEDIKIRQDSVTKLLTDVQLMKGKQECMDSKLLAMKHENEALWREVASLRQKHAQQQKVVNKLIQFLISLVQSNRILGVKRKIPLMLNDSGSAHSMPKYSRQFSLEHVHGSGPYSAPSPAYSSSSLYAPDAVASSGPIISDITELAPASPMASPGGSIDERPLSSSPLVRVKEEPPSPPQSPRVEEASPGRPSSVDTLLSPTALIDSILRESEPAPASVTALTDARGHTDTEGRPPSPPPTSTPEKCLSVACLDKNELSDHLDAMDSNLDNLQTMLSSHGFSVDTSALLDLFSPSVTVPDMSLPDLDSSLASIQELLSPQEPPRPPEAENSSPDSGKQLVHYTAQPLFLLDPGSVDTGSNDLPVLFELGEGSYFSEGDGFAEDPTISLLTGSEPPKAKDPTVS
sequence,measurement,setting,value
ACTTAC,binding signal,FEV,"1.09 fold enrichment (6-mer frequency, TF over GST control)"
same,binding signal,ETV5,"1.17 fold enrichment (6-mer frequency, TF over GST control)"
same,binding signal,HSF1,"1.15 fold enrichment (6-mer frequency, TF over GST control)"
same,binding signal,SPIC,"1.1 fold enrichment (6-mer frequency, TF over GST control)"
same,binding signal,ELF4,"1.24 fold enrichment (6-mer frequency, TF over GST control)"
same,binding signal,ELK4,"1.12 fold enrichment (6-mer frequency, TF over GST control)"
same,binding signal,ETV2,"1.06 fold enrichment (6-mer frequency, TF over GST control)"
same,binding signal,ELF3,"1.23 fold enrichment (6-mer frequency, TF over GST control)"
same,binding signal,CRX,"1.42 fold enrichment (6-mer frequency, TF over GST control)"
same,binding signal,ETV1,"1.16 fold enrichment (6-mer frequency, TF over GST control)"
